Bioassay records (PubChem)
CHX counter – counter-screen hit for Shiga toxin inhibitors, cycloheximide. cell reporter, cycloheximide protein synthesis inhibition counterscreen. AID 2314. max response, %. 12% of 300,000 active; in the data active means max response mostly above about 13%, no sharp cut-off; inactive means mostly below about 14%; further: read at 38.3 µM for the half of the compounds with a filed dose
AMA1-RON2 inh – AMA1-RON2 (P. falciparum) interaction inhibition | Potency, µM (titrated, usually from 58.2 µM), usual class: inhibitors | 0.2% of 360,000 active | AlphaScreen AMA1-biotinylated RON2 peptide binding; further: nearly all actives have a fitted effect of over 45% in size
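AMA1 (3D7) with his tag at 25 nM final met compounds first, then biotinylated RON2 peptide at 25 nM; detection used donor plus acceptor beads, 10 µg/mL apiece, read by AlphaScreen after 30 min at room temperature.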
Pf growth 48h – inhibits P. falciparum growth in the first generation, 48 h; P. falciparum luciferase growth in erythrocytes, 48 h; Potency, µM (series often up to 28.7 µM), usual class: inhibitors; 5.9% of 310,000 active
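In quantitative HTS format, infected erythrocytes bearing luciferase-reporter parasites were treated for a single generation at 37 C. Luminescence after adding detection reagent served as the growth measure.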
Pf growth 96h – P. falciparum growth inhibition at 96 hours; P. falciparum luciferase reporter growth, 96 h; Potency, µM (titrated, usually from 28.7 µM), most hits filed as inhibitors; 6.9% of 320,000 active; AID 504834
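Cell-based qHTS: luciferase-tagged P. falciparum in erythrocytes (2% hematocrit, 0.05% parasitemia final) incubated with compounds for 96 hours, 37 C, 5% CO2; luciferase detection reagent then added and luminescence measured.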
SARS PLP yeast – SARS-CoV PLP inhibition in yeast. 0.19% of 330,000 active. S. cerevisiae expressing SARS-CoV PLpro, growth rescue. AID 485353. Potency, µM (series often up to 32.9 µM), hits mostly activators; calls by dose curve; further: nearly all actives have a fitted effect of over 55% in size
Shiga toxin inh – Shiga toxin inhibition; Vero cells, Shiga toxin protein synthesis inhibition reporter; inhibition, % at 38.7 µM; 9.2% of 290,000 active; in the data active means inhibition mostly above about 28%, no sharp cut-off; inactive means mostly below about 43%
Each line names hits and unclear results; the compound was inactive in the other large screens. In the library only some 19% were active in any assay of this set; here they are far more common. Unless noted, the call rests on the fitted dose curve; in most records, active means well fitted curve in the direction sought with a large enough effect; inconclusive means small, poorly fitted or top-dose-only effect, or another doubt; inactive means no such curve, though single readings can be large; an effect the other way counts as inactive or inconclusive.

CCOC(=O)c1ccc(-c2ccc3oc(-c4ccsc4)cc(=O)c3c2)cc1F	none (no result: CHX counter, Pf growth 48h, Pf growth 96h, Shiga toxin inh)
O=c1c2c3c(sc2nc(NCCO)n1CCc1ccccc1)CCCCC3	AMA1-RON2 inh inconclusive, Pf growth 48h inconclusive, Pf growth 96h inconclusive
CC(/C=C/c1ccco1)=N\NC(=O)c1cccnc1	none (no result: Pf growth 48h)
O=C(Nc1ncc(Cc2cccc(C(F)(F)F)c2)s1)c1ccc(-c2cccc([N+](=O)[O-])c2)o1	Pf growth 48h inconclusive
CCOC(=O)c1c(C)[nH]c(C)c1S(=O)(=O)N1c2ccccc2CC1C (stereo not drawn)	Pf growth 48h inconclusive
CCOC(=O)C1(C)CCCN1C(=O)c1ccc2ccccc2c1 (stereo not drawn)	none (no result: CHX counter, Pf growth 48h, Pf growth 96h, SARS PLP yeast, Shiga toxin inh)
COCCN(C(=O)c1cc(CN2C(=O)c3ccccc3C2=O)ccc1OC)c1c(N)n(CC(C)C)c(=O)[nH]c1=O	none (no result: CHX counter, Pf growth 48h, Pf growth 96h, SARS PLP yeast, Shiga toxin inh)
Cc1nc2ccccn2c1C(=O)N/N=C/c1ccc2c(c1)OCO2	CHX counter 59, Shiga toxin inh 88
CN1C(=O)/C(=C\C=C2/CCCN2C)N(C)C1=S	CHX counter 22.8
Cc1ccnc(SCC(=O)Nc2c(C)n(C)n(-c3ccccc3)c2=O)n1	none (no result: Pf growth 48h)
Cc1ccc(/C=N/NC(=O)c2c[nH]c3ccccc23)o1	CHX counter 20.0, Pf growth 96h inconclusive, Shiga toxin inh 71.9 (no result: Pf growth 48h)
O=C(c1ccc2nc(Cc3ccccc3F)oc2c1)N1CC[C@H](O)C1	CHX counter 30, Shiga toxin inh 39
Cc1onc(-c2c(Cl)cccc2Cl)c1C(=O)N1CCN(c2ccccc2F)CC1	Pf growth 48h 13.1µM, Pf growth 96h inconclusive
CCOC(=O)N1CCN(C(=O)CSCC(=O)N=c2sc3ccccc3n2C)CC1	Pf growth 96h inconclusive (no result: SARS PLP yeast)
COc1cccc(C2c3[nH]c4ccccc4c3CCN2C(=O)c2ccccc2F)c1OC (stereo not drawn)	AMA1-RON2 inh inconclusive, Pf growth 48h 9.28µM, Pf growth 96h inconclusive
Cc1ccc(CCNC(=O)c2coc3nc4ccccc4nc23)cc1	Pf growth 96h 2.6µM
COCCNC(=O)C1CCC(CNS(=O)(=O)c2ccccc2)CC1 (stereo not drawn)	none
CC(=O)Nc1ccc(CN2CCc3c([nH]c4ccccc34)C2C(C)(C)C)cc1 (stereo not drawn)	none
Cc1ccc(-c2nc(NCc3ccc(F)cc3)n(S(C)(=O)=O)n2)cc1	none
O=[N+]([O-])c1ccccc1S(=O)(=O)N1CCN(c2ccccc2)CC1	none
CCOc1cc(C2c3c(n[nH]c3C)C(=O)N2c2ccc(Br)cc2)ccc1O (stereo not drawn)	CHX counter 31, Pf growth 96h 13µM, Shiga toxin inh 38
O=C(NCCCN1CCOCC1)C(Sc1ccccc1)c1ccccc1 (stereo not drawn)	Pf growth 96h 7.38µM
Cc1ccccc1S(=O)(=O)NC(=O)C1(C)CCN1C(=O)Cc1ccc(C(C)(C)C)cc1 (stereo not drawn)	none (no result: CHX counter, Pf growth 48h, Pf growth 96h, SARS PLP yeast, Shiga toxin inh)
Cc1cccc(NC(=O)Nc2cccc(C#N)c2)n1	CHX counter 35.6, Pf growth 96h inconclusive
COc1cc(OC)cc(C(=O)OCC(=O)NCc2ccc3c(c2)OCO3)c1	none
NC1=NC(=O)/C(=C\c2ccsc2)S1	none
O=C(O)c1ccc(N/N=C/C2=C(N3CCOCC3)C(=C\c3ccccc3)/CC2)cc1	CHX counter 38, Pf growth 48h inconclusive, Shiga toxin inh 74
Cc1ccccc1OCCn1cc(/C(N)=N/O)c2ccccc21	Pf growth 96h 9.28µM (no result: Pf growth 48h)
CC12CCC(C(=O)OC3CCCCC3)(OC1=O)C2(C)C (stereo not drawn)	Pf growth 96h 11.7µM
CCC(C)(C)NC(=O)C(c1cccn1C)N(C(=O)Cn1nnc2ccccc21)c1ccc(F)cc1 (stereo not drawn)	Pf growth 48h inconclusive, Pf growth 96h inconclusive
CSc1ccc(CNc2ccc(C)c(C)c2)cc1	CHX counter 25, Shiga toxin inh 79
CCOC(=O)CSc1nc2cc3c(cc2cc1C#N)OCCO3	CHX counter 32.8, Shiga toxin inh 90.5
CCc1ccc(Nc2ncc3c(n2)CC(c2ccc(OC)cc2)CC3=O)cc1 (stereo not drawn)	Pf growth 48h inconclusive
O=C1C=C(c2cnc3ccccc3c2)C[C@@H](c2ccc3c(c2)OCO3)C1	none (no result: CHX counter, Shiga toxin inh)
Cc1occc1C(=O)NNC(=O)C1CCCC1	none
c1ccc(Oc2cc(-c3ccccc3)ncn2)cc1	CHX counter 59, Shiga toxin inh 127
CCN(CC(=O)Nc1ccc(C(=O)Nc2ccc(OC)cc2)cc1)Cc1nc2ccccc2c(=O)[nH]1	Pf growth 48h inconclusive, Pf growth 96h inconclusive
Cc1nnc(N(C)C(=O)c2ccc3c(c2)OCO3)s1	none
CCOC(=O)N1CCN(Cc2c(O)ccc3ccccc23)CC1	none
COc1ccc(NC(=S)/N=C(\N)Nc2nc(C)c3ccccc3n2)cc1	CHX counter 14.4, Pf growth 48h inconclusive, Pf growth 96h 2.94µM
Fc1cccc(NCCc2c[nH]c3ccccc23)n1	CHX counter 37, AMA1-RON2 inh inconclusive
CCCCN1C(=O)C(O)(CC(=O)c2c(C)coc2C)c2ccccc21 (stereo not drawn)	Pf growth 48h inconclusive
Cc1ccc(NC(=S)N2CCCCC2CO)cc1C (stereo not drawn)	CHX counter 15.3
CC(=O)COc1ncn(-c2ccccc2)n1	Pf growth 96h inconclusive
CC(=O)c1cccc(NC(=O)C(C)OC(=O)Cc2c[nH]c3ccccc23)c1 (stereo not drawn)	none (no result: CHX counter, Shiga toxin inh)
O=C1Nc2cc(S(=O)(=O)N3CCCC3)ccc2N2CCCC12 (stereo not drawn)	Pf growth 48h 16.5µM
CCn1nc(C(=O)Nc2nc3ccc(C)cc3s2)c2ccccc2c1=O	none (no result: Pf growth 96h)
Cc1ccc2c(Cl)c(Cc3ccccc3)c(=S)[nH]c2n1	none (no result: CHX counter, Pf growth 48h, Pf growth 96h, SARS PLP yeast, Shiga toxin inh)
CCN(C(=O)CSc1nc(-c2ccccc2)c(-c2ccccc2)[nH]1)C1CCS(=O)(=O)C1 (stereo not drawn)	none (no result: Pf growth 96h)
O=C(Nc1cc(Cl)cc(Cl)c1)N1CCCC1	Pf growth 96h inconclusive
c1ccc(CNc2c3c(nc4ncnn24)CCCC3)nc1	Pf growth 96h 8.28µM
Cc1ccc(-n2cc(CN(C)Cc3ncc[nH]3)c(-c3cccc(C)c3)n2)cc1	Pf growth 48h 2.62µM
O=C(Nc1nnc(N2CCCCCC2)s1)c1cc(-c2ccc(Br)cc2)on1	Pf growth 96h inconclusive
Cc1ccc(NC(=O)NCCN2CCCCC2)cc1	CHX counter 8.8
COc1cc(CN2CCNC(=O)C2CC(=O)N(C)CCC2CCOCC2)cc(OC)c1 (stereo not drawn)	none
COC(=O)[C@]1(C)N[C@H](CN(C)S(=O)(=O)c2ccccc2)[C@@H]2C(=O)N(Cc3ccccc3)C(=O)[C@@H]21	none (no result: CHX counter, Pf growth 48h, Pf growth 96h, Shiga toxin inh)
CCC1CCCCN1C(=O)CSc1nnc(-c2ccco2)o1 (stereo not drawn)	CHX counter 37, Shiga toxin inh 62
O=[N+]([O-])c1ccc(/C=C/C2=NN(c3ccccc3)C(c3ccco3)C2)cc1 (stereo not drawn)	CHX counter 14.6
COc1cccc(/C=C2\SC(=S)N(CC3CCCO3)C2=O)c1 (stereo not drawn)	CHX counter 26, AMA1-RON2 inh inconclusive, Shiga toxin inh 38
C[C@]12CCC3c4ccc(OCC(=O)O)cc4CCC3C1CCC2=O (stereo partly drawn)	Pf growth 48h inconclusive, Pf growth 96h inconclusive
Cc1ccc(NC(=O)CN(C)S(=O)(=O)c2ccc3c(c2)n(C)c(=O)c(=O)n3C)cc1	Pf growth 48h inconclusive, Pf growth 96h 12µM
COc1ccccc1NC(=O)COC(=O)C1CC2C=CC1C2 (stereo not drawn)	CHX counter 15
O=C(CN1CCN(C(=O)c2ccc(-c3nc4ccccc4s3)o2)CC1)Nc1ccc(F)cc1	Pf growth 48h 12µM, Pf growth 96h 13µM (no result: CHX counter, Shiga toxin inh)
